Test results taken from paper PMC4552634, “A New Set of Chemical Starting Points with Plasmodium falciparum Transmission-Blocking Potential for Antimalarial Drug Discovery” (PLoS ONE, 2015).
Screen size: about 13,000 compounds; about 3,200 (25%) showed an effect of 50% or more. Some of the results follow.

Test system: P. falciparum stage V gametocytes
Parameters: BacTiter-Glo ATP luminescence viability of purified stage V gametocytes in 384-well plates, per cent inhibition versus DMSO
Conditions: 48 h, 5 µM; inhibitor

Row | SMILES | % Inhibition [%]
1 | COCCNCc1ccc(-c2ccc(CNc3ccc4ncccc4c3)cc2)cc1 [TCMDC-140723] | 92.65
2 | CCOc1ccc(C2CCN(CCCCNC(=O)c3ccc(NC(=O)c4ccc(Cl)cc4)cc3)CC2)c(Cl)c1 [TCMDC-138365] | 58.19
3 | CCCCOc1c(CCNCCCCNCCc2cc(OC)c3ccccc3c2OCCCC)cc(OC)c2ccccc12 [TCMDC-137848] | 124.7
4 | CCc1c[nH]c2c(N3CCCCS3(=O)=O)cc(C(=O)N[C@@H](Cc3ccccc3)[C@H](O)CNCc3cccc(OC)c3)cc12 [TCMDC-134127] | -6.303
5 | COc1ccccc1N(C)CCNc1cc(C)nc(Nc2ccccc2)n1 [TCMDC-133455] | -20.01
6 | O=C1OC(c2ccccc2)(c2ccccc2)CN1C1CCN(Cc2ccc(O)c(Cl)c2)C1 (stereo not drawn) [TCMDC-136070] | -44.93
7 | CCCCCOc1ccc(N2C(N)=NC(N)=NC2(C)C)cc1 [TCMDC-137711] | 13.1
8 | Cc1cc(N(C)C)nc(Nc2ccc(NC(=O)c3ccccc3Cl)cc2)n1 [TCMDC-124722] | -1.9
9 | O=[N+]([O-])c1cccc(CNC2CCN(Cc3ccc(C(F)(F)F)cc3)CC2)c1 [TCMDC-141204] | -3.032
10 | COc1ccccc1C(C)NCC(=O)Nc1cccc(C(=O)Nc2cccc(C(F)(F)F)c2)c1 (stereo not drawn) [TCMDC-124871] | 31.1
11 | CC[C@H]1CN2CC[C@H]1C[C@H]2[C@H](O)c1cc(N2CCC3CCCCC3C2)nc2ccc(OC)cc12 (stereo partly drawn) [TCMDC-141440] | 90.7
12 | O=C(Nc1ccc(-c2nc3ccccc3[nH]2)cc1)c1ccc([N+](=O)[O-])s1 [TCMDC-123726] | 9.602
13 | O=C(NCC1CCCCC1)c1cc(=O)c2ccccc2o1 [TCMDC-123621] | 8.117
14 | COc1ccccc1-c1cccc(CNC2CCN(CC3Cn4c(=O)ccc5ccc(F)c3c54)CC2)c1 (stereo not drawn) [TCMDC-134411] | 15.92
15 | NC(=O)c1cnc2ccc(-c3cncs3)cc2c1Nc1ccc(F)c(Cl)c1 [TCMDC-138566] | 50.74
16 | C=CCN1C(=O)c2[nH]nc(-c3cc(C)c(C)cc3O)c2C1c1cccc(Br)c1 (stereo not drawn) [TCMDC-124621] | 9.594
17 | Cc1cc(N[C@@H](Cc2ccccc2)C(=O)NC2CCCC2)nc(NCc2ccccc2C)n1 [TCMDC-134902] | -12.74
18 | CC1CCCCN1CCCNC(=O)c1cccc(-c2cc3cc(Cl)c(Cl)cc3[nH]2)c1 (stereo not drawn) [TCMDC-141291] | -28.41
19 | COCCNCc1cccc(-c2ccc(CN(C(=O)Nc3ccccc3)C3CCN(Cc4ccccc4)CC3)cc2)c1 [TCMDC-140599] | 105.4
20 | CC(=O)Nc1cccc(C(=O)Nc2cccc(-c3csc(-c4nc5ccccc5[nH]4)c3)c2)c1 [TCMDC-132398] | -2.258
21 | CCCC(C)Nc1nc(C)cc(N[C@@H](Cc2ccccc2)C(=O)NCCOc2ccccc2)n1 (stereo partly drawn) [TCMDC-134765] | -43.65
22 | COc1ccc(NC(=O)C2c3ccccc3C(=O)N(C3CCCC3)C2c2cccs2)c(OC)c1 (stereo not drawn) [TCMDC-125288] | -16.95

Row | SMILES | % Inhibition [%]
23 | CN1CCN(c2ccnc3ccc(NC(=O)Nc4c(Cl)cccc4Cl)cc23)CC1 [TCMDC-139352] | -27.77
24 | CCN1CCN(Cc2ccc(NC(=O)c3cc4ccc5cccnc5c4[nH]3)cc2)CC1 [TCMDC-125281] | 19.87
25 | COc1ccc(NC(=O)C2c3ccccc3C(=O)N(C3CCCC3)C2c2cccs2)cc1OC (stereo not drawn) [TCMDC-124695] | 88.1
26 | O=C(Cn1c(CCc2cccc(F)c2F)nc(=O)c2ccccc21)N(CCCN1CCCCC1)Cc1ccc(-c2ccc(C(F)(F)F)cc2)cc1 [TCMDC-141053] | 101.4
27 | Cc1cccc2[nH]c(-c3ccc(-c4ccc(NC(=O)Nc5ccc(Cl)cc5)cc4)cc3)nc12 [TCMDC-133184] | -26.89
28 | Cc1noc(-c2ccc(NC[C@@H](C)NC[C@H](O)c3cccc(Cl)c3)cc2)n1 [TCMDC-132027] | 14.57
29 | O=C1C2=C(Nc3ccccc3SC2c2cccs2)c2ccccc21 (stereo not drawn) [TCMDC-124060] | -4.275
30 | CCCCCCNC(=O)C1Cc2c([nH]c3ccccc23)C2(CCN(CCc3ccccc3)CC2)N1 (stereo not drawn) [TCMDC-141085] | -57.94
31 | O=C(Cc1cn(-c2ccccc2)nc1-c1ccc(Cl)cc1)Nc1nccs1 [TCMDC-124872] | -9.075
32 | COc1ccc(-c2ccc(NC(=O)c3ccc(C#N)cc3)cc2)cc1CN(C)CCN(C)C [TCMDC-132520] | 27.11
33 | CN(C)CCN(C)Cc1ccc(-c2ccc3c(Nc4ccc(Oc5ccccn5)cc4)ccnc3c2)o1 [TCMDC-138426] | 89.24
34 | O=C(/C=C/c1ccc(Cl)c(Cl)c1)N1CCC(C(O)CN2CCC(c3c[nH]c4ccccc34)CC2)CC1 (stereo not drawn) [TCMDC-134171] | 19.99
35 | Cc1cccc(CCCNC(=O)CN(c2cccc(C(F)(F)F)c2)S(=O)(=O)c2ccc(C(F)(F)F)cc2)c1 [TCMDC-136508] | -41.52
36 | O=C(Nc1cccc(-c2nc3ccccc3s2)c1)c1ccccc1[N+](=O)[O-] [TCMDC-125736] | -19.42
37 | CN1CCCC(COc2cc3c(cc2Br)CCN3C(=O)Nc2ccc(-c3ccncc3)c(Cl)c2)C1 (stereo not drawn) [TCMDC-139230] | 96.61
38 | CO/C(=C\C=C\c1cc2cc(Cl)c(Cl)cc2[nH]1)C(=O)NCCCN1CCCC[C@@H]1C [TCMDC-139059] | 70.67
39 | CN1CCC(Oc2ccc(CN3CC[C@H](NC(=O)c4cc(F)cc(F)c4)C3)c3ccccc23)C1 (stereo partly drawn) [TCMDC-135275] | 57.07
40 | Cn1c2c(c3ccccc31)CN(CCC1(c3ccc(Cl)c(Cl)c3)CN(C(=O)Cc3ccccc3)CCO1)CC2 (stereo not drawn) [TCMDC-135563] | 32.52
41 | CC(Cc1ccc(SCCSc2ccccc2)cc1)NCC(O)c1cccc(Cl)c1 (stereo not drawn) [TCMDC-131515] | 37.98
42 | CC(C)n1ncc2c(C(=O)N3CCCc4ccccc43)cc(-c3ccccc3)nc21 [TCMDC-125456] | 70.11
43 | O=C(NCCN1CCCC1)c1ccc(-c2ccc(-c3nc4ccccc4[nH]3)s2)cc1 [TCMDC-132314] | 24.13
44 | Cn1nccc1C(=O)NCCNCc1cccc(-c2cccc(-c3nc4cc(C(F)(F)F)ccc4[nH]3)c2)c1.O=C(O)C(F)(F)F [TCMDC-133008] | 12.04

Row | SMILES | % Inhibition [%]
45 | N=C(N)c1ccc(-c2cc(-c3cccc(C(=N)N)c3)on2)cc1 [TCMDC-137264] | 7.482
46 | Cc1noc(C)c1-c1cccc(CNCc2cccc(-c3ccc(-c4nc5cccc(C)c5[nH]4)cc3)c2)c1.O=C(O)C(F)(F)F [TCMDC-133056] | -10.48
47 | CC(=O)Nc1ccc(Nc2c3ccccc3nc3ccccc23)cc1 [TCMDC-124356] | 67.17
48 | CC(=NNC(=S)NCCc1ccccc1)c1ccccn1 [TCMDC-124270] | 79.29
49 | CCN(CC)c1nc(-c2ccccc2)cc(-c2ccccc2)c1C#N [TCMDC-125830] | -26.16
50 | Cc1cc(NN=Cc2ccccn2)c2cc(F)ccc2n1 [TCMDC-142020] | 16.37
51 | Cc1cc(Nc2cccc(C(F)(F)F)c2)nc(N)n1 [TCMDC-124264] | 7.363
52 | CCCCCCN1CCC(NCc2cccc([N+](=O)[O-])c2)CC1 [TCMDC-141205] | 32.34
53 | COc1ccc(CNC(=O)NC2CCN(c3ccnc(Nc4ccc(F)cc4)n3)CC2)cc1 [TCMDC-133631] | 1.923
54 | CC(C)Nc1ccc(Nc2ccnc3cc4ccccc4cc23)cc1 [TCMDC-123916] | -35.26
55 | O=C(Nc1ccc(OC2CCN(CC3CC3)CC2)c(Cl)c1)c1ccc2ncccc2c1 [TCMDC-134273] | 41.88
56 | CC(C)C1C(=O)N(S(C)(=O)=O)C2CCN(C(=O)c3ccc(CN4CCCCC4)c([N+](=O)[O-])c3)C12 (stereo not drawn) [TCMDC-138195] | 96.13
57 | Cc1cccc2[nH]c(-c3ccc(-c4ccc(NC(=O)Nc5ccc(F)c(F)c5F)cc4)cc3)nc12 [TCMDC-133232] | 3.128
58 | CC(C)[C@H](NC(=O)c1ccc(O)c(-c2ccc(Cl)c(Cl)c2)c1)C(=O)NC1CCCCCC1 [TCMDC-140844] | 10.04
59 | O=C(Nc1cccc(-c2nn3ccccc3c2-c2ccnc(Nc3cccc(F)c3)n2)c1)C1CCCCC1 [TCMDC-135770] | -93.68
60 | Cc1ccc2c(Cl)c(C(=O)N3CCCc4ccccc43)sc2c1 [TCMDC-125658] | 1.703
61 | CC(=O)Nc1ncc(C(=O)Nc2cccc(-c3ccc(-c4nc5ccccc5[nH]4)cc3)c2)s1 [TCMDC-136917] | 7.51
62 | O=C(NCC(c1ccc(C(F)(F)F)cc1)N1CCCC1)c1cc(-c2ccncc2)c(-c2cccc(O)c2)o1 (stereo not drawn) [TCMDC-135665] | 33.87
63 | Oc1cccc(Nc2nc(NCc3ccco3)c3ccccc3n2)c1 [TCMDC-124014] | 8.731
64 | O=C(CC1NC(=O)c2ccccc21)Nc1ccc(-c2cccc(-c3nc4ccc(C(F)(F)F)cc4[nH]3)c2)cc1 (stereo not drawn) [TCMDC-137092] | -11.47
65 | COc1ccc(Nc2nc(NN=Cc3cc(Cl)ccc3O)nc(Nc3ccccc3)n2)cc1 [TCMDC-124115] | 59.23
66 | COc1ccc(C(=C(C)CC(C)C(=O)O)c2ccccc2)cc1 (stereo not drawn) [TCMDC-131745] | -8.546
